From PubChem BioAssay (NCATS)
Results filed as inconclusive are left out. Calls of active or inactive are those of the source. The call rests on the fitted dose curve; in most records, active means well fitted inhibition curve with a large enough effect; inconclusive means small, poorly fitted or top-dose-only effect; inactive means flat fitted curve, though single readings scatter.

System: CRL-7250
Assay: qHTS assay to identify novel small-molecules to repurpose for Merkel cell carcinoma treatment (AID 1296009); further: nearly all actives have a fitted effect of over 60% in size
Details: MCC and control cell lines, CellTiter-Glo viability, 72 h; series mostly up to 44.8 µM
Summary of the method: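 Cells were incubated with compound for 72 hr at 37 degree celsius before CellTiter-Glo addition. Luminescence was normalized with no-cell wells as full cytotoxicity and DMSO as baseline.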

Structure (SMILES)	outcome
NCCCC(O)(P(=O)(O)O)P(=O)(O)O	inactive
O=C1[C@H](CC[C@H](O)c2ccc(F)cc2)[C@@H](c2ccc(O)cc2)N1c1ccc(F)cc1	inactive
Cc1cccc(Nc2ccncc2S(=O)(=O)NC(=O)NC(C)C)c1	inactive
C[C@H]1c2cccc(O)c2C(O)=C2C(=O)[C@]3(O)C(O)=C(C(N)=O)C(=O)[C@@H](N(C)C)[C@@H]3[C@@H](O)[C@@H]21	inactive
CC(C)(C(=O)O)c1ccc(C(O)CCCN2CCC(C(O)(c3ccccc3)c3ccccc3)CC2)cc1 (stereo not given)	inactive
CCC1C(=O)OCC1Cc1cncn1C (stereo not given)	inactive
O=C(O)CCNC(=O)c1ccc(N=Nc2ccc(O)c(C(=O)O)c2)cc1	inactive
CN1CCN(C2=Nc3ccccc3Oc3ccc(Cl)cc32)CC1	inactive
CS(=O)(=O)CCNCc1ccc(-c2ccc3ncnc(Nc4ccc(OCc5cccc(F)c5)c(Cl)c4)c3c2)o1	inactive
Nc1ccc(O)c(C(=O)O)c1	inactive
CN(C)c1nc(N(C)C)nc(N(C)C)n1	inactive
Cc1ccnc2c1NC(=O)c1cccnc1N2C1CC1	inactive
O=c1c(O)c(-c2ccc(O)c(O)c2)oc2cc(O)cc(O)c12	inactive
Cc1[nH]cnc1CN1CCc2c(c3ccccc3n2C)C1=O	inactive
CS(=O)c1ccc(-c2nc(-c3ccc(F)cc3)c(-c3ccncc3)[nH]2)cc1 (stereo not given)	inactive
Cc1ccccc1C(OCCN(C)C)c1ccccc1 (stereo not given)	inactive
CNCC[C@H](Oc1cccc2ccccc12)c1cccs1	inactive
CN(C)c1ccc(O)c2c1C[C@H]1C[C@H]3[C@H](N(C)C)C(=O)C(C(N)=O)=C(O)[C@@]3(O)C(=O)C1=C2O	inactive
CC(S)C(=O)NCC(=O)O (stereo not given)	inactive
COC(c1ccccc1)(c1ccccc1)[C@H](Oc1nc(C)cc(C)n1)C(=O)O	inactive

Structure (SMILES)	outcome
NC(=O)c1cn(Cc2c(F)cccc2F)nn1	inactive
CN(CCOc1ccc(NS(C)(=O)=O)cc1)CCc1ccc(NS(C)(=O)=O)cc1	inactive
O=C1NC(=O)C(c2ccccc2)(c2ccccc2)N1	inactive
CN(N=O)C(=O)N[C@@H]1[C@@H](O)[C@H](O)[C@@H](CO)O[C@@H]1O	inactive
Cc1cc2c(s1)Nc1ccccc1N=C2N1CCN(C)CC1	inactive
CCOc1ccc2ccccc2c1C(=O)N[C@@H]1C(=O)N2[C@@H]1SC(C)(C)[C@@H]2C(=O)O	inactive
CCCCc1ncc(/C=C(\Cc2cccs2)C(=O)O)n1Cc1ccc(C(=O)O)cc1	inactive
Cc1[nH]c(=O)c(C#N)cc1-c1ccncc1	inactive
C[C@H]1O[C@H](O[C@H]2[C@H](O)[C@@H](O)[C@@H](O[C@H]3[C@H](O)[C@@H](O)[C@H](O)O[C@@H]3CO)O[C@@H]2CO)[C@H](O)[C@@H](O)[C@@H]1N[C@H]1C=C(CO)[C@@H](O)[C@H](O)[C@H]1O	inactive
Cc1ccc(C)c(OCCCC(C)(C)C(=O)O)c1	inactive
O=c1n(CCCN2CCN(c3cccc(Cl)c3)CC2)nc2ccccn12	inactive
CC12CC3CC(C)(C1)CC(N)(C3)C2	inactive
C1N2CN3CN1CN(C2)C3	inactive
CC(C)Nc1cccnc1N1CCN(C(=O)c2cc3cc(NS(C)(=O)=O)ccc3[nH]2)CC1	inactive
CNS(=O)(=O)CCc1ccc2[nH]cc(C3CCN(C)CC3)c2c1	inactive
CC(=O)Nc1nnc(S(N)(=O)=O)s1	inactive
CO/N=C1\CN(c2nc3c(cc2F)c(=O)c(C(=O)O)cn3C2CC2)CC1CN (stereo not given)	inactive
CNCCc1ccccn1	inactive
Cc1ccc(-c2cc(C(F)(F)F)nn2-c2ccc(S(N)(=O)=O)cc2)cc1	inactive
CN1CCN(CCCN2c3ccccc3Sc3ccc(Cl)cc32)CC1	inactive
